# In the supplement of paper PMC8728848:
# The sample as a whole holds a higher share of the strongest signals than the screen did.
# B1: L-Selectin (Homo sapiens), P14151 (protein)
# chain: MIFPWKCQSTQRDLWNIFKLWGWTMLCCDFLAHHGTDCWTYHYSEKPMNWQRARRFCRDNYTDLVAIQNKAEIEYLEKTLPFSRSYYWIGIRKIGGIWTWVGTNKSLTEEAENWGDGEPNNKKNKEDCVEIYIKRNKDAGKWNDDACHKLKAALCYTASCQPWSCSGHGECVEIINNYTCNCDVGYYGPQCQFVIQCEPLEAPELGTMDCTHPLGNFSFSSQCAFSCSEGTNLTGIEETTCGPFGNWSSPEPTCQVIQCEPLSAPDLGIMNCSHPLASFSFTSACTFICSEGTELIGKKKTICESSGIWSNPSPICQKLDKSFSMIKEGDYNPLFIPVAVMVTAFSGLAFIIWLARRLKKGKKSKRSMNDPY
# Columns and labels:
# Test in all cases: glycan array binding signal (z-score within array); higher = stronger binding
# Conditions in all cases: glycan notation: IUPAC condensed, linker removed
# [1] = target: Fuc(a1-2)Gal(b1-3)[Fuc(a1-4)]GlcNAc
# In short: (§1)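 The Consortium for Functional Glycomics database supplied 3228 glycan arrays, of which those lacking an available protein sequence were dropped. The binding signal, a within-array Z-score, was averaged across arrays of the same protein sequence and across linkers. Negative scores can be read as non-binding.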
# [2] = target: Fuc(a1-3)[Gal(b1-4)]Glc6S
# In short: as §1
# [3] = target: Fuc(a1-3)[Gal(b1-4)]GlcNAc(b1-4)Gal(b1-4)[Fuc(a1-3)]GlcNAc
# In short: as §1
# [4] = target: Fuc(a1-3)[Gal3S(b1-4)]Glc6S
# In short: as §1
# [5] = target: Fuc(a1-3)[Gal3S(b1-4)]GlcNAc6S
# In short: as §1
# [6] = target: Gal(a1-6)Glc
# In short: as §1
# [7] = target: Gal(b1-3)Gal
# In short: as §1
# [8] = target: Gal(b1-4)Glc6S
# In short: as §1
# [9] = target: Gal(b1-4)GlcNAc(b1-3)Gal(b1-4)[Fuc(a1-3)]GlcNAc(b1-3)Gal(b1-4)[Fuc(a1-3)]GlcNAc
# In short: as §1
# [10] = target: Gal(b1-4)GlcNAc(b1-6)Gal(b1-4)GlcNAc
# In short: as §1
# [11] = target: Gal3S(b1-3)GlcNAc
# In short: as §1
# [12] = target: Gal3S(b1-3)[Fuc(a1-4)]GlcNAc
# In short: as §1
# [13] = target: Gal3S6S(b1-4)GlcNAc6S
# In short: as §1
# [14] = target: Gal6S(b1-4)GlcNAc
# In short: as §1
# [15] = target: GlcNAc(b1-4)Gal(b1-4)GlcNAc
# In short: as §1
# [16] = target: Man(a1-2)Man(a1-3)[Man(a1-6)]Man(a1-6)[Man(a1-2)Man(a1-3)]Man(b1-4)GlcNAc(b1-4)GlcNAc
# In short: as §1
# [17] = target: Man(a1-3)[Man(a1-6)]Man(a1-6)[Man(a1-3)]Man
# In short: as §1
# [18] = target: Man(a1-3)[Man(a1-6)]Man(b1-4)GlcNAc(b1-4)GlcNAc
# In short: as §1
# [19] = target: Neu5Ac(a2-3)Gal(b1-3)GalNAc
# In short: as §1
# [20] = target: Neu5Ac(a2-3)Gal(b1-3)GalNAc(b1-3)Gal(b1-4)GlcNAc
# In short: as §1
# [21] = target: Neu5Ac(a2-3)Gal(b1-3)GlcNAc
# In short: as §1
# [22] = target: Neu5Ac(a2-3)Gal(b1-3)[Neu5Ac(a2-3)Gal(b1-4)]GlcNAc
# In short: as §1
# [23] = target: Neu5Ac(a2-3)Gal(b1-4)GlcNAc(b1-3)Gal(b1-4)GlcNAc
# In short: as §1
# [24] = target: Neu5Ac(a2-3)Gal(b1-4)[Fuc(a1-3)]GlcNAc6S
# In short: as §1
# [25] = target: Neu5Ac(a2-3)Gal6S(b1-4)[Fuc(a1-3)]GlcNAc
# In short: as §1
# [26] = target: Neu5Ac(a2-3)[GalNAc(b1-4)]Gal(b1-4)Glc
# In short: as §1
# [27] = target: Neu5Ac(a2-8)Neu5Ac(a2-8)Neu5Ac(a2-3)[GalNAc(b1-4)]Gal(b1-4)Glc
# In short: as §1
# [28] = target: Neu5Ac9Ac(a2-6)Gal(b1-4)GlcNAc
# In short: as §1
binder,measurement,setting,value
B1,glycan array binding signal (z-score),[1],-0.36
same,glycan array binding signal (z-score),[2],0.137
same,glycan array binding signal (z-score),[3],-0.145
same,glycan array binding signal (z-score),[4],6.9
same,glycan array binding signal (z-score),[5],8.15
same,glycan array binding signal (z-score),[6],0.48
same,glycan array binding signal (z-score),[7],-0.315
same,glycan array binding signal (z-score),[8],0.942
same,glycan array binding signal (z-score),[9],-0.38
same,glycan array binding signal (z-score),[10],-0.336
same,glycan array binding signal (z-score),[11],-0.333
same,glycan array binding signal (z-score),[12],3.08
same,glycan array binding signal (z-score),[13],4.59
same,glycan array binding signal (z-score),[14],-0.078
same,glycan array binding signal (z-score),[15],0.119
same,glycan array binding signal (z-score),[16],-0.024
same,glycan array binding signal (z-score),[17],-0.198
same,glycan array binding signal (z-score),[18],-0.246
same,glycan array binding signal (z-score),[19],0.005
same,glycan array binding signal (z-score),[20],-0.116
same,glycan array binding signal (z-score),[21],-0.147
same,glycan array binding signal (z-score),[22],-0.044
same,glycan array binding signal (z-score),[23],-0.338
same,glycan array binding signal (z-score),[24],9.18
same,glycan array binding signal (z-score),[25],-0.028
same,glycan array binding signal (z-score),[26],-0.363
same,glycan array binding signal (z-score),[27],-0.314
same,glycan array binding signal (z-score),[28],0.073
